Assay outcomes: PubChem BioAssay, National Center for Advancing Translational Sciences (NCATS)
Six1-Eya2 blk = Six1/Eya2 interaction inhibition; Q15475+O00167; AlphaScreen GST-Six1/His-Eya2 binding, biochemical; hits give low values; activity change, % (no concentration beside the values); 0.56% of 360,000 active; AID 651725; in the data active means activity change below about -65%; inconclusive means mostly about -30% to -63%; further: on the % scale 0 is the no-effect control and ±100 the full control effect
Target sequence (O00167 whole entry, looked up): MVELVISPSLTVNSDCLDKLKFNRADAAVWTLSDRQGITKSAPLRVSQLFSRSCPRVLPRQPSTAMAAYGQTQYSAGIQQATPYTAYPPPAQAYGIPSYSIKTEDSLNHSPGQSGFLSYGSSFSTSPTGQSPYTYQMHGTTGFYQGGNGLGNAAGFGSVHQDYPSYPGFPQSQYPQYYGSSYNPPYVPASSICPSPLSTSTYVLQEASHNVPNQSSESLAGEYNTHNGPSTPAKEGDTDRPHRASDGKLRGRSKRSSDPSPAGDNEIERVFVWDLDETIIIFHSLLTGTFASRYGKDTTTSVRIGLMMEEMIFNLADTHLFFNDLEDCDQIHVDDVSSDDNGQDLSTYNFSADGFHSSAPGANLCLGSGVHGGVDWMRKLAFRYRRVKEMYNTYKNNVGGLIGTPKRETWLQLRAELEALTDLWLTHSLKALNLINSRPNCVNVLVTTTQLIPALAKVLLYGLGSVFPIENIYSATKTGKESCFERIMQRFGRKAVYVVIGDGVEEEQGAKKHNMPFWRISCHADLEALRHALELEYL
Target sequence (Q15475 whole entry, looked up): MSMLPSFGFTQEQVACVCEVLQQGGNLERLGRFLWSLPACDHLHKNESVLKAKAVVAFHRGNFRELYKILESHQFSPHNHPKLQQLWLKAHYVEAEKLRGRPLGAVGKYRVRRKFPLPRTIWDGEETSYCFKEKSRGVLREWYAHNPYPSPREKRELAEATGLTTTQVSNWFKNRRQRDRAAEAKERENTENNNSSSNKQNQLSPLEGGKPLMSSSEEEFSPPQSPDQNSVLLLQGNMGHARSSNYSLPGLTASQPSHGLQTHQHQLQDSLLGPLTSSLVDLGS
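AlphaScreen luminescence read after one hour at 37 °C in darkness. Pin-transferred compounds met GST-Six1 and His-Eya2 protein (5X stock 250 nM/500 nM) plus glutathione donor and Ni-chelate acceptor beads (5X, 50 ug/mL).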
JMJD2A Tudor inh = JMJD2A Tudor domain (human) inhibition; O75164; AID 504339; 4.4% of 390,000 active; Potency, µM (doses to about 114 µM), without a hit: top-dose activity change, negative = inhibition, hits mostly inhibitors; AlphaScreen JMJD2A-Tudor / H3K4me3 peptide binding; further: potency means the concentration at half of the fitted maximal effect; on the % scale 0 is the no-effect control and ±100 the full control effect; nearly all actives have a fitted effect of over 50% in size
HP1b binding inh = HP1-beta chromodomain-methylated histone interaction inhibition; AID 540317; P83916; 0.56% of 390,000 active; Potency, µM (top dose mostly 114 µM), for the others: top-dose activity change, negative = inhibition, most hits filed as inhibitors; AlphaScreen HP1-beta / biotin-H3K9me3 peptide binding; further: potency means the concentration at half of the fitted maximal effect; nearly all actives have a fitted effect of over 70% in size
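Compound inhibition of the preformed complex between 50 nM HP1-beta and 50 nM biotinylated H3K9me3 peptide was read by AlphaScreen. Buffer was PBS pH 7.4 with 0.01% Tween-20. Incubations ran 30 min at room temperature, with 10 ug/mL donor/acceptor beads.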
CtBP-E1A blk = CtBP/E1A binding inhibition; 0.49% of 340,000 active; activity change, % (concentration not given with the values); AlphaScreen GST-E1A/His-CtBP binding, 1536-well; hits give low values; AID 651724; in the data active means activity change below about -65%; inconclusive means mostly about -30% to -63%; further: on the % scale 0 is the no-effect control and ±100 the full control effect
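AlphaScreen with 125 nM GST-E1A and 125 nM His-CtBP (5X stocks) in Tris pH 8.0, 300 mM NaCl, BSA, Tween 20, TCEP. Compounds preincubated 2 h at 37 deg C, then glutathione donor/nickel acceptor beads added for 1 h at 37 deg C in dark.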
BAZ2B inh = BAZ2B (human) inhibition. Q9UIF8. AlphaScreen BAZ2B-H3K14Ac peptide displacement. Potency, µM (series often up to 114 µM), inactives show at the top dose activity change, negative = inhibition, hits mostly inhibitors. 4.4% of 360,000 active. AID 504333; further: potency means the concentration at half of the fitted maximal effect; on the % scale 0 is the no-effect control and ±100 the full control effect; nearly all actives have a fitted effect of over 60% in size
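BAZ2B (50 nM) with biotin-H3(5-23)K14Ac peptide (50 nM) in PBS pH 7.4, 0.01% Tween-20, preformed 30 min, then compound 30 min at room temperature; top concentration 110uM. AlphaScreen streptavidin donor/nickel chelate acceptor beads (10 ug/mL final), 20 min dark, signal read.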
G9a block = inhibitors of human histone lysine methyltransferase G9a; Q96KQ7; Potency, µM (doses to about 102 µM), inactives show at the top dose activity, negative = inhibition, most hits filed as inhibitors; G9a H3K9 monomethylation, AlphaScreen, 2 h; 8.8% of 350,000 active; further: potency means the concentration at half of the fitted maximal effect; on the % scale 0 is the no-effect control and ±100 the full control effect; nearly all actives have a fitted effect of over 75% in size
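Quantitative HTS format: methyltransferase activity on a biotin-tagged H3K9 peptide is measured by AlphaScreen, using a rabbit anti-monomethyl-H3K9 antibody with streptavidin donor and anti-IgG acceptor beads. Final levels are 20 nM enzyme, 500 nM peptide, 20 uM SAM; 2 h RT.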
* hit, by the source's call; u = inconclusive; x = not tested or not shown; [ ] = another dose, or the depositor's remark. Only some compounds are listed: those with a hit (about 10% of all), similar ones and a draw of the others. Unless noted, the call rests on the fitted dose curve; in most records, active means well fitted inhibition curve with a large enough effect; inconclusive means small, poorly fitted or top-dose-only effect; inactive means no such curve, though single readings can be large or run the other way.

SMILES	Six1-Eya2 blk	JMJD2A Tudor inh	HP1b binding inh	CtBP-E1A blk	BAZ2B inh	G9a block
Cc1cccc(Nc2ncc(NC(=O)c3cccc(F)c3)c(Nc3cccc(C)c3)n2)c1	x	u	0%	x	-34%	-48%[59 µM]
Cc1ccc(S(=O)(=O)N2CCN(C(C)CC(=O)O)CC2)cc1 (stereo not given)	-10	5.6µM*	u	5	50µM*	28µM*
COc1ccc(-n2c(C)cc(/C=C3\C(=N)N4N=C(CC(=O)N5CCOCC5)SC4=NC3=O)c2C)cc1	-18	-34%	16%	x	45µM*	-5%[0.0925 µM]
Cc1cc(C)cc(N2CCn3c2nc2c3c(=O)n(C/C=C/c3ccccc3)c(=O)n2C)c1	x	-9%	68%	x	19%	22%[59 µM]
CC1(C)CC(=O)C2=C(C1)N(c1ccccc1)C(=O)C(C(=O)OCc1ccccc1)C2 (stereo not given)	5	-8%	33%	0	x	x
CCN(CC)c1nc2ccccc2[nH]c1=O	3	-4%	39%	3	2%	32µM*
CCOc1cc(/C=C/c2cc(C(=O)O)c3ccccc3n2)ccc1O	3	u	17%	-5	3%	-4%[59 µM]
COc1ccc(N2CC(C)Cn3c2nc2c3c(=O)n(Cc3ccc(C)cc3)c(=O)n2C)c(OC)c1 (stereo not given)	-8	u	-21%	-19	x	35µM*
O=C(c1coc(=O)c(Br)c1)N1CCCc2ccccc21	u	40µM*	-34%	-18	22µM*	18µM*
CC(=O)N1CCCc2cc(S(=O)(=O)N3CCC(C(=O)NCCC(C)C)CC3)ccc21	x	-3%	12%[57 µM]	x	7%	13%[59 µM]
COCC(C)n1c(C)cc(C(=O)COC(=O)c2cccn2C)c1C (stereo not given)	-15	-29%	-1%	u	x	x
Cc1ccccc1-n1cc[nH]c1=S	-8	10µM*	16%	0	5%	13µM*
C#CCOCCOCCOCCNc1nc(N2CCN(C(=O)[C@H](CCCCN)n3cc([C@@H](N)C(C)CC)nn3)CC2)nc(N2CCN(C(=O)[C@H](Cc3ccc(O)cc3)n3cc([C@@H](N)CC(C)C)nn3)CC2)n1 (stereo not given in full)	-13	u	26%	-18	79µM*	u
CN(CC(=O)Nc1cccc(F)c1)C(=O)c1cc(-c2ccco2)nc2ccccc12	-18	10µM*	50µM*	-13	50µM*	15%[0.501 µM]
CCCCNc1nc(Oc2ccc(=O)n(C)n2)nc(N2CCOCC2)n1	x	0%	45%	x	-3%	-6%[59 µM]
Cc1cccc(-n2c(CNC(=O)Cc3ccccc3)n[nH]c2=S)c1	-1	4µM*	36%	-9	-14%	20µM*
COc1ccc(NC(=O)C2CC(c3cc(OC)c(OC)c(OC)c3)=NO2)cc1OC (stereo not given)	-11	-28%	-4%	-6	-30%	u
Cc1ccc(NS(=O)(=O)c2ccc(NC(=O)N3CCCC3)cc2)cc1C	x	-11%	26%[57 µM]	x	4%	0%[59 µM]
Cc1cc(=O)n2c(C(=O)Nc3ccc(C(=O)OC(C)C)cc3)c(C(=O)Nc3ccccc3)sc2n1	0	-18%	62%	x	-21%	45µM*
CCc1ccc(C2c3c(-c4ccccc4O)n[nH]c3C(=O)N2Cc2cccnc2)cc1 (stereo not given)	x	-32%	32%	x	-7%	16%[59 µM]
CCn1c(C)c(C)c2cc(C(=O)NCCCN3CCCC3)ccc21	-11	50µM*	3%	-3	-18%[57.1 µM]	56µM*
O=C(COC(=O)/C=C/C(=O)N1CCN(c2ccccc2)CC1)NC(c1ccccc1)c1ccccc1	-9	-30%	22%	4	45µM*	u
CC(C)(C)NC(=O)C(c1ccncc1)N(CC1CCCO1)C(=O)Cn1nnc(-c2ccc(F)cc2)n1 (stereo not given)	5	-12%	13%	-7	-14%	-2%
CCOc1ccccc1NC(=O)CSc1ccc2nnc(-c3cccnc3)n2n1	-79*	-16%	16%	-85*	-22%	-22%
C=CCNc1nnc(SC2CC(=O)N(c3ccc(OC)cc3)C2=O)s1 (stereo not given)	0	45µM*	-34%	-11	-7%	8.9µM*
SMILES	Six1-Eya2 blk	JMJD2A Tudor inh	HP1b binding inh	CtBP-E1A blk	BAZ2B inh	G9a block
Cc1c([N+](=O)[O-])cc(C(=O)Oc2ccc(Br)cc2C(=S)N2CCCCC2)cc1[N+](=O)[O-]	-22	u	-28%	-18	u	8.9µM*
CC1=CC(c2ccc(Cl)cc2)n2nc(NS(=O)(=O)c3ccc(C)cc3)nc2N1 (stereo not given)	-2	-24%	28%	2	-11%	32µM*
COc1cc(NC(=O)CSc2ccc(-c3ccco3)nn2)cc(OC)c1	-10	-32%	29%	-8	-38%	u
Cc1cc(N2CCN(C)CC2)ccc1NC(=O)c1c2c(nc3ccccc13)CCN(Cc1ccccc1)C2	-11	u	-14%	-17	u	35µM*
CC(=O)c1ccc(NC(=O)C2=CC(c3ccc(C)cc3)=NS(=O)(=O)N2C)cc1	x	u	-13%	x	u	14µM*
CC1=NN(C(N)=S)C(=O)C1N=Nc1c(C)cc(C)cc1C (stereo not given)	-7	-13%	6%	-9	u	7%
O=c1c(C(c2ccccc2)c2c(O)nc3n(c2=O)CCCS3)c(O)nc2n1CCCS2	7	-7%	45%	2	u	13%[0.501 µM]
NC1=NC(=O)/C(=C\c2ccc(O)c([N+](=O)[O-])c2)S1	-76*	-15%	-15%	-82*	-31%	u
CCc1ccc(-n2nc(CO)c(C(=O)NCCOC)n2)cc1	x	-6%	25%	x	-1%	8%[59 µM]
O=C(C1CCN(c2nc3ccccc3[nH]2)CC1)N1CCN(c2ccccc2)CC1	x	-2%	27%[57 µM]	x	-1%	-5%[59 µM]
O=C(CCCN1C(=O)/C(=C/c2ccccc2Cl)SC1=S)NNC(=O)c1ccccc1Cl	0	-4%	23%	36	-6%	10%[59 µM]
